# Reference: PubChem BioAssay (NCATS)
# Where “and” joins values, the source holds several entries; their conditions need not be identical. Equal entries are not always repeated. Records with an inconclusive call do not appear. The source holds several records for some structures; these can differ, active in one and inactive in another. Calls of active or inactive are those of the source. Unless noted, calls follow the shape of the dose curve; as a rule, active = well fitted curve in the direction sought with a large enough effect; inconclusive = small, poorly fitted or top-dose-only effect, or another doubt; inactive = no such curve, though single readings can be large; an effect the other way counts as inactive or inconclusive.
# Tests used:
# [1] = biological target: Catechol O-methyltransferase (Homo sapiens) (UniProt P21964); assay: Confirmatory Screen for Target Class Profiling of Small Molecule Inhibitors of Methyltransferases (AID 1745852; calls by dose curve; as to activity change, negative = inhibition: % is scaled to controls: 0 for no effect and ±100 for the full control effect); settings: MTase-Glo luminescence, SAH detection, recombinant enzyme; measured here: COMT max response; stronger effect = lower value
# Catechol O-methyltransferase (Homo sapiens), sequence (P21964 whole entry, looked up): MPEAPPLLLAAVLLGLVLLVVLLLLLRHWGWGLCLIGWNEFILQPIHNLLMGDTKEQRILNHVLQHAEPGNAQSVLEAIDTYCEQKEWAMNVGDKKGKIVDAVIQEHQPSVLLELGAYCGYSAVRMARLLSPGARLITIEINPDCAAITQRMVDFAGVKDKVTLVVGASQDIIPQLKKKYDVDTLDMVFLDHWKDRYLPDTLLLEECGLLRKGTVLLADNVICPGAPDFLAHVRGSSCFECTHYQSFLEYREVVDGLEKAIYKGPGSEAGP
# [2] = biological target: Guanidinoacetate N-methyltransferase (Homo sapiens) (UniProt Q14353); assay: as above; settings: MTase-Glo luminescence, SAH detection, recombinant enzyme; activity change, negative = inhibition: at 57.3 µM (top of the series) unless noted; series mostly up to 57.3 µM
# [3] = biological target: Nicotinamide N-methyltransferase (Homo sapiens) (UniProt P40261); assay: as above; settings: MTase-Glo luminescence, SAH detection, recombinant enzyme; measured here: NNMT max response; stronger effect = lower value
# Nicotinamide N-methyltransferase (Homo sapiens), sequence (P40261 whole entry, looked up): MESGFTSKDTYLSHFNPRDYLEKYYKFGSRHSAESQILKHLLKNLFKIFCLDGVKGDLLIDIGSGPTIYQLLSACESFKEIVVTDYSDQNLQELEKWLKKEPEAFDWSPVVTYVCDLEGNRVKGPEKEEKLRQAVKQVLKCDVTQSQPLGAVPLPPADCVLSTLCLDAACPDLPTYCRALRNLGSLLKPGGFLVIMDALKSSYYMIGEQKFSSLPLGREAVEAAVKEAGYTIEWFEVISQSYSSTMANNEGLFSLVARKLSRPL
# [4] = biological target: Phenylethanolamine N-methyltransferase (Homo sapiens) (UniProt P11086); assay: as above; settings: MTase-Glo luminescence, SAH detection, recombinant enzyme; measured here: PNMT max response; stronger effect = lower value
# Phenylethanolamine N-methyltransferase (Homo sapiens), sequence (P11086 whole entry, looked up): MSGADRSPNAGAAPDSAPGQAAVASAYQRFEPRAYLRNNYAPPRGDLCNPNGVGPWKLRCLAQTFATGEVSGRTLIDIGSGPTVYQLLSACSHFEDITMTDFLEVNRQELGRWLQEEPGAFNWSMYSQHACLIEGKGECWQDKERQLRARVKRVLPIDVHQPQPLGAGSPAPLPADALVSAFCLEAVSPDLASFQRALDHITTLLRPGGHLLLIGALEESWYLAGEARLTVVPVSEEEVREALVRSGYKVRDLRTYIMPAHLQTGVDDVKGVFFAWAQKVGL
# [5] = qHTS profiling for inhibitors of Plasmodium falciparum proliferation (AID 504749);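 also: 0% = DMSO vehicle and full inhibition = artemisinin control; nearly all actives have a fitted effect of over 60% in size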; settings: P. falciparum in erythrocytes, SYBR Green DNA, 72 h, at 28.7 µM (top of the series)
# How it was run: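 P. falciparum-infected erythrocytes (0.3% parasitemia, 2.5% hematocrit) incubated with compound 72 h at 37 C, 5% CO2. Parasite DNA detected by SYBR Green after lysis, overnight at room temperature; normalised to 0.29 uM artemisinin and DMSO.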
# [6] = biological target: Phospholipid hydroperoxide glutathione peroxidase GPX4 (Homo sapiens) (UniProt P36969); assay: Primary qHTS Assay for Inhibitors of Recombinant Selenoprotein Glutathione Peroxidase 4 (GPX4) (AID 1845192); settings: recombinant GPX4, GR-coupled NADPH fluorescence, 15 min; series mostly up to 50 µM; also: % is scaled to controls: 0 for no effect and ±100 for the full control effect; nearly all actives have a fitted effect of over 65% in size
# Phospholipid hydroperoxide glutathione peroxidase GPX4 (Homo sapiens), sequence (P36969 whole entry, looked up): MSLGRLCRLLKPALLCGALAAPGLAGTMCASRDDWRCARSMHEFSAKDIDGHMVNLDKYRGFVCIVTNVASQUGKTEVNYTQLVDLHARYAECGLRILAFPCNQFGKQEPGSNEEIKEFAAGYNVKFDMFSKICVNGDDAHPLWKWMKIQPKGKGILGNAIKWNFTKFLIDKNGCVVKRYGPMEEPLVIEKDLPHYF
# How it was run: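 GR-coupled assay: recombinant GPX4 preincubated 30 min with compound at room temperature; final 200 nM GPX4, 1 mM GSH, 0.5 mM cumene hydroperoxide, 0.5 mM NADPH, 100 nM GR, 0.01% BSA, pH 7.5 Tris. NADPH fluorescence (340/450 nm) read at 0 and 15 min.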
# [7] = qHTS assay to identify inhibitors of the type 1 interferon - major histocompatibility complex class I in skeletal muscle: Counter screen cell viability and HiBit confirmation (AID 1347412); settings: iHSKM muscle cells + IFN-b, HiBiT or CellTiter-Glo, 24 h, at 45.9 µM (top of the series); also: % is scaled to controls: 0 for no effect and ±100 for the full control effect; nearly all actives have a fitted effect of over 60% in size
# How it was run: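 After 24 h with human IFN-beta (4 ng/ml) and compound titrations (top 46 uM final, 1:3, 12 points), HLA-B HiBit myoblasts were lysed for either Nano-Glo HiBiT luminescence or CellTiter Glo viability on paired plates.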
# [8] = biological target: Cytochrome P450 2C19 (Homo sapiens) (UniProt P33261); assay: qHTS Assay for Inhibitors and Substrates of Cytochrome P450 2C19 (AID 899); settings: recombinant CYP2C19, luciferin-H EGE luminescence; series mostly up to 57.1 µM; also: nearly all actives have a fitted effect of over 60% in size; also: potency is read from the fitted curve at half-maximal effect; as to activity, negative = inhibition: % is scaled to controls: 0 for no effect and ±100 for the full control effect
# Cytochrome P450 2C19 (Homo sapiens), sequence (P33261 whole entry, looked up): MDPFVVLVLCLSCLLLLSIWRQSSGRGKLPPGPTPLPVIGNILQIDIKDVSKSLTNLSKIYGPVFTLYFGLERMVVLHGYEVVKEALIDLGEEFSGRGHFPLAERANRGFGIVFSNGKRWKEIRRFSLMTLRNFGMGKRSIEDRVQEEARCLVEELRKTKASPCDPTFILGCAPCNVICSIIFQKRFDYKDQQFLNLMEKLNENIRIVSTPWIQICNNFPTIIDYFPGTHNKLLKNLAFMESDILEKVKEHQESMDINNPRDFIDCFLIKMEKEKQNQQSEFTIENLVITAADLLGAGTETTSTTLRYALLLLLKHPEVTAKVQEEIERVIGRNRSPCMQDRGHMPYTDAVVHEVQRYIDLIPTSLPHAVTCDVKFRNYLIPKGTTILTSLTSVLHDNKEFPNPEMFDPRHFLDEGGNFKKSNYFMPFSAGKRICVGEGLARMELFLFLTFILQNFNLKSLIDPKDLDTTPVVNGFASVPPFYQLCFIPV
# How it was run: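 Luminescent read-out of luciferin formed from Luciferin-H EGE (10uM, equal to KM). Enzyme 5nM in 50mM KPO4; compound added, 10 min at 37C, then NADPH regenerating system for 60 min at 37C. Full inhibition defined by 57uM ketoconazole.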
# [9] = biological target: alpha-glucosidase (Oryza sativa, rice) (UniProt Q653V4); assay: Counterscreen for Glucocerebrosidase Inhibitors: qHTS Assay for Rice alpha-Glucosidase at pH 5.0 (AID 997); settings: rice alpha-glucosidase enzyme activity; series mostly up to 76.9 µM;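 also: 0% = full activity with enzyme and -100% = basal without enzyme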
# How it was run: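 Rice alpha-glucosidase (4 nM final) with 400 uM 4-methylumbelliferyl-alpha-D-glucopyranoside in citrate buffer pH 5.0, 20 min at room temperature, stopped at pH 10; fluorescence 365/440 nm, compounds 0.7 nM–77 uM, AC50 from Hill fits.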
compound,measurement,setting,value
CC(C)n1nc(Cc2cccc3ccccc23)c2c(N)ncnc21,activity,[1],-11.5%
same,"activity change, negative = inhibition",[2],-6.43%
same,activity,[3],-28.9%
same,activity,[4],-57.3%
COC(=O)[C@@H]1[C@@H]2C[C@H]3c4[nH]c5ccccc5c4CCN3C[C@@H]2CC[C@@H]1O,"activity, negative = inhibition",[5]; parasite line A,13.9% (inactive)
same,"activity, negative = inhibition",[5]; parasite line B,-2.77% (inactive)
Nc1ncnc(Nc2ccc(OCc3ccccc3)c(Cl)c2)c1/C=N/OCCN1CCOCC1,Potency,[6],inactive
same,"activity change, negative = inhibition",[7]; HiBiT,-8.78% (inactive)
same,"activity change, negative = inhibition",[7]; Viability,12.2% (inactive)
CC1(C)CO[C@H](CC(=O)O)CN1,Potency,[8],5.01 µM (active)
O=C1NC(=O)/C(=C\c2ccc3c(c2)OC(F)(F)O3)S1,activity,[1],-3.87%
same,"activity change, negative = inhibition",[2],-2.97%
same,activity,[3],-7.77%
same,activity,[4],-2.73%
Clc1ccc(-c2nc3sccn3c2/C=N/OCc2ccc(Cl)c(Cl)c2)cc1,Potency,[6],inactive
CC1=C(\C=C/C(C)=C/C=C\C(C)=C\C(=O)O)C(C)(C)CCC1,Potency,[8],inactive and 5.01 µM (active) and 12.6 µM (active)
same,outcome,[9],inactive
